# Reference: PubChem BioAssay (NCATS)
# Values joined by “and” are separate entries in the source; they are usually repeats but may differ in a detail not shown here. Equal values may be shown once. Results filed as inconclusive are left out. Values without a mark were called inactive. Active and inactive are the calls of the source. The call rests on the fitted dose curve; in most records, active means well fitted inhibition curve with a large enough effect; inconclusive means small, poorly fitted or top-dose-only effect; inactive means flat fitted curve, though single readings scatter.
# What was measured:
# HB3 = test: qHTS profiling for inhibitors of Plasmodium falciparum proliferation (AID 504749); details: P. falciparum in erythrocytes, SYBR Green DNA, 72 h; series mostly up to 28.7 µM
# How it was run: (§1)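 Infected RBCs, 0.3% parasitemia/2.5% Hct final; cpd 72 h, 37 C, 5% CO2; lysis buffer with saponin/triton/SYBR Green I, o/n RT dark; FI 485/535; norm. to artemisinin (0.29 uM) and DMSO.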
# JCK = test: as above; details: P. falciparum in erythrocytes, SYBR Green DNA, 72 h; series mostly up to 28.7 µM
# How it was run: as §1
# N140 = test: as above; details: P. falciparum in erythrocytes, SYBR Green DNA, 72 h; series mostly up to 28.7 µM
# How it was run: as §1
# P93_24 = test: as above; details: P. falciparum in erythrocytes, SYBR Green DNA, 72 h; series mostly up to 28.7 µM
# How it was run: as §1
# P94_40 = test: as above; details: P. falciparum in erythrocytes, SYBR Green DNA, 72 h; series mostly up to 28.7 µM
# How it was run: as §1
# PAD = test: as above; details: P. falciparum in erythrocytes, SYBR Green DNA, 72 h; series mostly up to 28.7 µM
# How it was run: as §1
# PC15 = test: as above; details: P. falciparum in erythrocytes, SYBR Green DNA, 72 h; series mostly up to 28.7 µM
# How it was run: as §1
# PC26 = test: as above; details: P. falciparum in erythrocytes, SYBR Green DNA, 72 h; series mostly up to 28.7 µM
# How it was run: as §1
# PC49 = test: as above; details: P. falciparum in erythrocytes, SYBR Green DNA, 72 h; series mostly up to 28.7 µM
# How it was run: as §1
# SC27B = test: as above; details: P. falciparum in erythrocytes, SYBR Green DNA, 72 h; series mostly up to 28.7 µM
# How it was run: as §1
# TAB109 = test: as above; details: P. falciparum in erythrocytes, SYBR Green DNA, 72 h; series mostly up to 28.7 µM
# How it was run: as §1
# TAB113 = test: as above; details: P. falciparum in erythrocytes, SYBR Green DNA, 72 h; series mostly up to 28.7 µM
# How it was run: as §1
# W2 = test: as above; details: P. falciparum in erythrocytes, SYBR Green DNA, 72 h; series mostly up to 28.7 µM
# How it was run: as §1
# HEK293 = test: Cytotoxic Profiling of Annotated Libraries Using Quantitative High-Throughput Screening (AID 1296008); details: Five cell lines viability, CellTiter-Glo ATP luminescence, 48-72 h; max response: active compounds read low; on max response: on the % scale 0 is the no-effect control and ±100 the full control effect
# How it was run: (§2)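 Cytotoxicity was measured as CellTiter-Glo ATP luminescence, read after 10 min at room temperature. Compound treatment of the cells lasted 48 or 72 hr at 37 degrees Celsius in a qHTS format.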
# HaCat = test: as above; details: Five cell lines viability, CellTiter-Glo ATP luminescence, 48-72 h; max response: active compounds read low
# How it was run: as §2
# KB-3-1 = test: as above; details: Five cell lines viability, CellTiter-Glo ATP luminescence, 48-72 h; max response: active compounds read low
# How it was run: as §2
# ICS = test: qHTS profiling for inhibitors of Plasmodium falciparum proliferation (AID 504749); details: P. falciparum in erythrocytes, SYBR Green DNA, 72 h; series mostly up to 28.7 µM
# How it was run: as §1
# TAB165 = test: as above; details: P. falciparum in erythrocytes, SYBR Green DNA, 72 h; series mostly up to 28.7 µM
# How it was run: as §1
# NIH3T3 = test: Cytotoxic Profiling of Annotated Libraries Using Quantitative High-Throughput Screening (AID 1296008); details: Five cell lines viability, CellTiter-Glo ATP luminescence, 48-72 h; max response: active compounds read low; on max response: on the % scale 0 is the no-effect control and ±100 the full control effect
# How it was run: as §2
# CRL-7250 = normal cell line; test: as above; details: Five cell lines viability, CellTiter-Glo ATP luminescence, 48-72 h; max response: active compounds read low
# How it was run: as §2
# Further: nearly all actives have a fitted effect of over 60% in size.
# Potency means the concentration at half of the fitted maximal effect.
smiles,measurement,setting,value
CCN(CC)C(=O)/C(C#N)=C/c1cc(O)c(O)c([N+](=O)[O-])c1,Potency,HB3,inactive
same,Potency,JCK,inactive
same,Potency,N140,inactive
same,Potency,P93_24,inactive
same,Potency,P94_40,inactive
same,Potency,PAD,inactive
same,Potency,PC15,inactive
same,Potency,PC26,inactive
same,Potency,PC49,inactive
same,Potency,SC27B,inactive
same,Potency,TAB109,inactive
same,Potency,TAB113,inactive
same,Potency,W2,inactive
same,max response,HEK293,-12.8%
same,max response,HaCat,-5.03%
same,max response,KB-3-1,3.63%
O=C(N/N=C/c1ccccc1O)c1ccncc1,Potency,ICS,3.55 µM (active)
same,Potency,JCK,inactive
same,Potency,P93_24,10 µM (active)
same,Potency,P94_40,10 µM (active)
same,Potency,PC15,inactive
same,Potency,PC49,inactive
same,Potency,TAB109,12.6 µM (active)
same,Potency,TAB165,5.62 µM (active)
same,Potency,W2,6.01 µM (active)
same,max response,HaCat,-6.14%
same,max response,KB-3-1,8.17%
same,Potency,NIH3T3,16.8 µM (active)
C[C@]12CC[C@H]3[C@@H](CCC4=CC(=O)CC[C@@]43C)[C@@H]1CC[C@@H]2C(=O)CO,max response,CRL-7250,-11.9%
same,max response,KB-3-1,-3.06%
same,max response,NIH3T3,-2.44%
C#C[C@]1(O)CC[C@H]2[C@@H]3CCc4cc(OC5CCCC5)ccc4[C@H]3CC[C@@]21C,Potency,HB3,inactive
same,Potency,JCK,inactive
same,Potency,N140,inactive
same,Potency,P93_24,inactive
same,Potency,PAD,inactive
same,Potency,PC15,inactive
same,Potency,PC26,inactive
same,Potency,PC49,inactive
same,Potency,TAB109,inactive
same,Potency,TAB165,inactive
same,max response,CRL-7250,0.636%
same,max response,KB-3-1,-14.7%
CC(C)(C)CC(C)(C)c1ccc(OCCOCC[N+](C)(C)Cc2ccccc2)cc1,Potency,HB3,6.31 µM (active)
same,Potency,ICS,1.26 µM (active)
same,Potency,JCK,6.31 µM (active)
same,Potency,N140,3.98 µM (active)
same,Potency,P93_24,6.31 µM (active)
same,Potency,P94_40,5.01 µM (active)
same,Potency,PAD,8.91 µM (active)
same,Potency,PC15,5.01 µM (active)
same,Potency,PC26,4.26 µM (active)
same,Potency,PC49,6.31 µM (active)
same,Potency,SC27B,5.62 µM (active)
same,Potency,TAB109,5.62 µM (active)
same,Potency,TAB113,3.55 µM (active)
same,Potency,TAB165,3.16 µM (active)
same,Potency,W2,1.2 µM (active)
same,Potency,HEK293,6.68 µM (active) and 8.2 µM (active)
same,Potency,KB-3-1,20.6 µM (active)
same,max response,NIH3T3,-27.5%
COc1cc(-c2ccc(=O)[nH]n2)ccc1OC(F)F,Potency,HB3,inactive
same,Potency,ICS,inactive
same,Potency,N140,0.224 µM (active)
same,Potency,P93_24,0.0112 µM (active)
same,Potency,P94_40,0.112 µM (active)
same,Potency,PAD,inactive
same,Potency,PC15,inactive
same,Potency,SC27B,inactive
same,Potency,TAB109,0.0447 µM (active)
same,Potency,TAB113,0.0355 µM (active)
same,Potency,TAB165,0.282 µM (active)
same,Potency,CRL-7250,1.19 µM (active)
same,max response,NIH3T3,-9.32%
NC(=O)C(=O)N/N=C/c1ccc([N+](=O)[O-])o1,Potency,HB3,inactive
same,Potency,ICS,inactive
same,Potency,JCK,inactive
same,Potency,N140,inactive
same,Potency,P93_24,inactive
same,Potency,P94_40,inactive
same,Potency,PAD,inactive
same,Potency,PC15,inactive
same,Potency,PC49,inactive
same,Potency,SC27B,inactive
same,Potency,TAB109,inactive
same,Potency,TAB113,inactive
same,Potency,TAB165,inactive
same,outcome,HaCat,inactive
same,max response,KB-3-1,30.2%
CN(C(=O)CN(CCO)CC(=O)N(C)C(C)(C)Cc1ccccc1)C(C)(C)Cc1ccccc1,Potency,HB3,inactive
same,Potency,JCK,inactive
same,Potency,P93_24,inactive
same,Potency,P94_40,inactive
same,Potency,PAD,inactive
same,Potency,PC15,inactive
same,Potency,PC26,inactive
same,Potency,PC49,inactive
same,Potency,SC27B,inactive
same,Potency,TAB109,inactive
same,Potency,TAB113,inactive
same,Potency,W2,3.61 µM (active)
same,max response,HaCat,-0.203%
same,max response,KB-3-1,-13.8%
CN1CCN(CCCN2c3ccccc3Sc3ccc(S(=O)(=O)N(C)C)cc32)CC1,Potency,ICS,1.41 µM (active)
same,Potency,P93_24,3.16 µM (active)
same,Potency,P94_40,3.16 µM (active)
same,Potency,PAD,3.98 µM (active)
same,Potency,TAB165,3.98 µM (active)
same,Potency,W2,2.03 µM (active)
same,outcome,HaCat,inactive
same,max response,KB-3-1,-2.22%
Cc1cc(N)c2cc(NC(=O)Nc3ccc4nc(C)cc(N)c4c3)ccc2n1,Potency,HB3,4.47 µM (active)
same,Potency,ICS,5.01 µM (active)
same,Potency,JCK,11.2 µM (active)
same,Potency,N140,11.2 µM (active)
same,Potency,P94_40,12.6 µM (active)
same,Potency,PAD,12.6 µM (active)
same,Potency,SC27B,12.6 µM (active)
same,Potency,TAB109,12.6 µM (active)
same,Potency,TAB113,10 µM (active)
same,Potency,TAB165,5.62 µM (active)
same,Potency,W2,0.849 µM (active)
same,max response,HaCat,-0.42%
same,max response,KB-3-1,-4.37%
same,max response,NIH3T3,-1.27%
C[C@@H](CN(C)C)CN1c2ccccc2Sc2ccccc21,Potency,HB3,inactive
same,Potency,JCK,inactive
same,Potency,P93_24,inactive
same,Potency,PAD,inactive
same,Potency,PC15,inactive
same,Potency,PC49,inactive
same,Potency,SC27B,inactive
same,Potency,TAB109,inactive
same,Potency,TAB113,inactive
same,Potency,TAB165,inactive
same,max response,HaCat,-0.198%
same,max response,KB-3-1,-9.85%
same,max response,NIH3T3,-1.51%
CC(=O)OCC(=O)[C@@]12N=C(C)O[C@@H]1C[C@H]1[C@@H]3CCC4=CC(=O)C=C[C@]4(C)[C@H]3[C@@H](O)C[C@@]12C,outcome,HEK293,inactive
same,outcome,HaCat,inactive
same,max response,KB-3-1,7.15%
same,max response,NIH3T3,-1.08%
COc1cc(/C=C/C(=O)O[C@H]2CC[C@]34C[C@]35CC[C@]3(C)[C@@H]([C@H](C)CCC=C(C)C)CC[C@@]3(C)[C@@H]5CC[C@H]4C2(C)C)ccc1O,max response,HEK293,2.65%
same,outcome,HaCat,inactive
same,max response,KB-3-1,0.76% and -6.22%
same,max response,NIH3T3,0.391%
COc1ccc(CCN2CCC(Nc3nc4ccccc4n3Cc3ccc(F)cc3)CC2)cc1,Potency,HB3,4.47 µM (active)
same,Potency,ICS,2.82 µM (active)
same,Potency,JCK,6.31 µM (active)
same,Potency,N140,3.55 µM (active)
same,Potency,P93_24,2.82 µM (active)
same,Potency,P94_40,3.16 µM (active)
same,Potency,PAD,3.98 µM (active)
same,Potency,PC15,6.31 µM (active)
same,Potency,PC26,6.75 µM (active)
same,Potency,PC49,4.47 µM (active)
same,Potency,SC27B,3.98 µM (active)
same,Potency,TAB109,2.51 µM (active)
same,Potency,TAB113,3.98 µM (active)
same,Potency,TAB165,2.82 µM (active)
same,Potency,W2,3.01 µM (active)
same,Potency,HEK293,9.44 µM (active)
same,Potency,NIH3T3,4.73 µM (active)
